PubChem BioAssay
Calls of active or inactive are those of the source.

Experiments:
[1] = A549 cell viability effects, profiling panel, calcein-AM fluorescence, 48 h, basal (AID 1162); settings: higher = more signal
[2] = adipocyte viability effects, profiling panel, cell-based, 3T3-L1 adipocytes, calcein-AM fluorescence, 48 h, basal (AID 1163); settings: 3T3-L1 adipocytes viability, higher = more signal
[3] = HepG2 cell viability effects, profiling panel, calcein-AM fluorescence, 48 h, basal (AID 1164); settings: higher = more signal
[4] = MM1S cell viability effects, profiling panel, calcein-AM fluorescence, 48 h, basal (AID 1165); settings: higher = more signal;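 note: viability of MM1S multiple myeloma cells under basal unstimulated conditions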
[5] = basal RPMI8226 viability, no added stimulus, profiling panel, cell-based, calcein-AM fluorescence, 48 h, PK04 Diversity Set (AID 1166); settings: RPMI8226 myeloma viability, higher = more signal;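 note: cells grown under basal conditions without added stimulus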
[6] = basal HepG2 mitochondrial membrane potential changes, profiling panel, cell-based, JC-1 fluorescence, 24 h, 100 nL compound (AID 1167); settings: higher = more signal
[7] = basal 3T3-L1 adipocyte mitochondrial potential changes, profiling panel, cell-based, JC-1 fluorescence, 3T3-L1 adipocytes, 24 h, 100 nL compound (AID 1168); settings: JC-1 mitochondrial fluorescence, higher = more signal, called active from +8 up or from −8 down
[8] = basal RPMI8226 mitochondrial membrane potential changes, profiling panel, cell-based, JC-1 fluorescence, 24 h, 100 nL compound (AID 1169); settings: RPMI8226 myeloma, JC-1 mitochondrial potential fluorescence, higher = more signal
[9] = basal MM1S mitochondrial membrane potential changes, profiling panel, cell-based, JC-1 fluorescence, 24 h, 100 nL compound (AID 1170); settings: higher = more signal
[10] = A549 lung cancer cell viability effects, profiling panel, resazurin fluorescence, 24 h, PK04 Diversity Set (AID 1171); settings: higher = more signal, called active from +8 up or from −8 down
Note: test concentration not given here.

| SMILES | z-score [1] | z-score [2] | z-score [3] | z-score [4] | z-score [5] | z-score [6] | z-score [7] | z-score [8] | z-score [9] | z-score [10] |
| --- | --- | --- | --- | --- | --- | --- | --- | --- | --- | --- |
| COc1ccc(C(O)C2C=CC3C(=O)N(C)C(=O)C3N2Nc2ccccc2)cc1 (stereo not given) | -1.12 | -0.221 | -0.393 | 0.291 | -0.301 | -1.27 | -0.0635 (inactive) | -0.176 | -0.153 | -1.27 (inactive) |
| CN1C(=O)C2C=CC(C(O)COCc3ccccc3)N(Nc3ccc([N+](=O)[O-])cc3[N+](=O)[O-])C2C1=O (stereo not given) | 1.02 | -0.611 | -0.832 | -1.38 | -0.988 | -0.681 | -0.985 (inactive) | -0.141 | -0.815 | -0.583 (inactive) |
| COc1cc(CO)cc(I)c1O[C@H]1C=C(C(=O)NCCO)C[C@@H](N(CCN2CCOCC2)C(=O)C2CCCO2)[C@@H]1O (stereo not given in full) | 1.51 | -0.786 | 0.315 | 0.605 | -0.984 | 1.68 | -0.526 (inactive) | 0.385 | -0.1 | -0.0953 (inactive) |
| COc1cc(Cc2cc3c(c(-c4ccccc4)n2)[Si](C(C)C)(C(C)C)OC3)cc(OC)c1OC | 0.24 | 0.609 | -0.305 | -0.537 | -0.189 | -0.591 | 0.323 (inactive) | 0.138 | 0.382 | 0.534 (inactive) |
| COc1cccc(C)c1NC(=O)O[C@H]1[C@H](OC(=O)Nc2ccccc2-c2ccccc2)[C@@H](OC(=O)Nc2ccccc2-c2ccccc2)[C@@H](OC)O[C@@H]1CO | -2.87 | 0.458 | -3.51 | -3.08 | -3.27 | 1.98 | 1.62 (inactive) | -0.928 | -1.41 | -4.57 (inactive) |
| CCCCCN1CC=CC23O[C@@H]4/C=C\CCCOC(=O)C4[C@H]2C(=O)N(CCCCCO)[C@@H]3C1=O (stereo not given in full) | 0.386 | 1.96 | -0.216 | 0.281 | 1.13 | -0.116 | 1.24 (inactive) | -0.21 | -0.235 | 0.844 (inactive) |
| CCCCC(=C=CC[C@H](O)c1cccc(OCCO)c1)C[C@H](O)c1cc(Cl)cc(Cl)c1O | 0.827 | -0.241 | 0.358 | -3.12 | -1.24 | 0.0773 | 0.309 (inactive) | -0.00147 | -1.05 | 1.57 (inactive) |
| COC(=O)[C@@]1(Cc2ccc(F)cc2)[C@H]2c3cc(C(=O)N4CCCC4)n(CCc4c[nH]c5cc(F)ccc45)c3C[C@H]2CN1C(=O)c1ccccc1 | -0.767 | -0.0351 | 0.194 | -0.234 | -1.37 | 2.18 | -1.2 (inactive) | -0.449 | -1.21 | 0.339 (inactive) |
| C#CCN(C(=O)OC(C)(C)C)[C@H](CO)c1ccccc1 | -0.413 | -0.24 | -1.51 | -0.404 | -0.404 | -1.16 | 0.0135 (inactive) | 0.136 | -0.125 | 0.659 (inactive) |
| O=C1NC(=O)C2C1C=CC(C(O)C(c1ccccc1)c1ccccc1)N2Nc1ccccn1 (stereo not given) | 0.795 | -0.46 | 0.605 | 0.332 | 0.077 | 0.176 | -0.219 (inactive) | 0.432 | 0.525 | -0.0343 (inactive) |
| CC1CC/C=C\[C@H]2OC34C=CCN(CCN5CCOCC5)C(=O)[C@H]3N(C(CO)C(C)C)C(=O)[C@@H]4C2C(=O)O1 (stereo not given in full) | 0.0685 | -1.26 | 0.545 | -0.515 | 0.0582 | -0.989 | -0.161 (inactive) | 0.19 | -0.308 | -0.37 (inactive) |
| O=C(c1ccccc1)N1Cc2ccccc2C[C@@]2(N=C(c3ccc(OCCCO)cc3)O[C@H]2c2ccccc2)C1=O | -1.12 | 0.862 | -1.18 | -3.31 | -4.05 | -1.68 | 0.471 (inactive) | -1.25 | -2.14 | -2.63 (inactive) |
| C=CCC(OC(C)=O)[C@@H]1[C@@H](N(Cc2ccc(-c3ccccc3)cc2)C(=O)Cc2ccc(OC)cc2)c2cc(OCCCO)ccc2N1C(=O)Cc1ccc(OC)cc1 (stereo not given in full) | 0.0816 | 0.9 | -0.103 | 0.11 | -0.203 | 2.58 | -0.454 (inactive) | -0.0751 | 0.504 | 0.117 (inactive) |
| CC(C)C[C@@H]1NC(=O)[C@@H]2C[C@H](C(=O)NCCCCCNC(=O)CS)[C@H](c3ccc(O)cc3)N2C1=O | 0.161 | 2.21 | -0.787 | -0.263 | -0.782 | -0.63 | -0.195 (inactive) | 0.393 | -1.1 | 0.16 (inactive) |
| COCCOC(=O)N1C(=O)[C@@]2(c3cc(C#CCNC(N)=O)ccc31)[C@H](C(=O)Nc1nc3ccccc3s1)[C@H]1C(=O)O[C@H](c3ccccc3)[C@H](c3ccccc3)N1[C@@H]2c1ccc(O)cc1 | -0.277 | -0.133 | -0.287 | -1.19 | 0.258 | -3.96 | -2.98 (inactive) | -0.776 | -1.14 | 0.14 (inactive) |
